Measured values from PubChem BioAssay AID1159580 (chemical genetic matrix, 2015).
In all, about 5,500 compounds went through this assay and about 2,000 (36%) were called active. Inconclusive results (about 18%) are left out. Cut-off read from the data, not from the text of the source: active = normalized growth mostly below about 0.91 (no sharp cut-off); inconclusive = no clear call, values can overlap the other calls; inactive = mostly above about 0.92. The list shows a part of the results.

Assay: chemical genetic growth profiling, strain panel (AID 1159580);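 note: tested at 20 µM; growth read once vehicle control cultures reached saturation at 30 °C; 1 = growth at the plate median or of vehicle wells; lower values mean less growth of the strain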
Settings: S. cerevisiae deletion strains, growth OD

Measured: normalized growth

CCCCOC(=O)NS(=O)(=O)c1sc(CC(C)C)cc1-c1ccc(Cn2c(CC)nc3c(C)cc(C)nc32)cc1
inactive: locus YAL013W, strain DEP1, active compounds read low 1 | locus YAL040C, strain CLN3, active compounds read low 1.01 | locus YCL061C, strain MRC1 (second series), active compounds read low 0.999 | locus YDR150W, strain NUM1, active compounds read low 1.01 | locus YDR363W, strain ESC2, active compounds read low 0.988 | locus YER002W, strain NOP16, active compounds read low 0.997 | locus YJR075W, strain HOC1, active compounds read low 0.999 | locus YNL128W, strain TEP1, active compounds read low 1 | locus YNL153C, strain GIM3, active compounds read low 0.923 | locus YNL175C, strain NOP13, active compounds read low 1 | locus YNL197C, strain WHI3, active compounds read low 1 | locus YNL224C, strain SQS1, active compounds read low 0.98 | locus YOR083W, strain WHI5 (second series), active compounds read low 0.919
